The whole screen tested about 420,000 compounds, of which about 50,000 (12%) were called active. Another 26% or so got no clear call; they are omitted. This excerpt belongs to a sample that is enriched for actives. Unmarked numbers belong to inactive results. Calls follow the shape of the dose curve; as a rule, active = well fitted inhibition curve with a large enough effect; inconclusive = small, poorly fitted or top-dose-only effect; inactive = flat fitted curve, though single readings scatter.

This note sets out measurements from PubChem BioAssay AID686979 (National Center for Advancing Translational Sciences (NCATS), 2013).
% is scaled to controls: 0 for no effect and ±100 for the full control effect; potency is read from the fitted curve at half-maximal effect.

A short description of the experiment: qHTS for Inhibitors of human tyrosyl-DNA phosphodiesterase 1 (TDP1): qHTS in cells in presence of CPT. Also: nearly all actives have a fitted effect of over 55% in size. The conditions noted are these: chicken DT40 Tdp1-/-;hTDP1 cells + 20 nM CPT, ATP luminescence, 48 h; series mostly up to 46.2 µM; activity change, negative = growth inhibition: at the top concentration. Summed up:
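Chicken DT40 Tdp1-/- cells complemented with human TDP1, 400 cells/well, exposed to compounds plus 20 nM camptothecin for at least 48 h at 37 C; viability read as ATP content by CellTiter-Glo luminescence.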
Turning to `COc1ccc(-n2c(=O)c3ccccc3n(Cc3ccccc3Cl)c2=O)cc1`, the “activity change, negative = growth inhibition” value was -12.9%. On the same count and under the same terms, in the case of `Cc1ccc(S(=O)(=O)N2CCN(C(=O)N3CCOCC3)CC2)c(C)c1` it was -2.43%.

For `Cc1ccc(NC(=S)N2CCCC(c3ccccc3)=N2)cc1`, the “activity change, negative = growth inhibition” value is -0.285%. Regarding `COc1cc(N2C(=O)c3ccccc3C2=O)c(Cl)cc1C(=O)OCC(=O)N1CCOCC1`, the “activity change, negative = growth inhibition” value was 3.81%. With `Cc1cccc(S(=O)(=O)c2cn(Cc3ccccc3)c3cc(N4CCOCC4)c(F)cc3c2=O)c1`, the Potency was 6.51 µM (active). As to `COc1cc(CNCc2cccs2)cc(Br)c1OC`, the “activity change, negative = growth inhibition” value was -7.72%. The same measure, in the same setting: the figure for `CCOC(=O)C1CCN(C(=O)CN2C(=O)c3cccnc3Oc3ccc(C)cc32)CC1` is 1.02%; for `COc1ccc(C(=O)Nc2ccnn2C2CCN(Cc3ccncc3)CC2)cc1` it is 9.74%. For the compound `Cc1ccc(C)c(S(=O)(=O)Nc2cc(C)on2)c1`, the “activity change, negative = growth inhibition” value was -2.88%. Still for that read-out and setting: in the case of `Cc1ccc2nc(-c3ccc(C)c(NC(=O)Cc4ccccc4)c3)oc2c1` it was -0.609%; in that of `O=c1o[nH]c(-c2ccccc2)c1N=Nc1c(F)cccc1Cl`, -4.76%. Regarding `CCOC(=O)c1ccccc1NS(=O)(=O)c1c(C)nc2sccn2c1=O`, the “activity change, negative = growth inhibition” value is -6.93%. Same read-out and setting: in the case of `COc1ccccc1C(=O)NCCC(=O)NC1=NCCS1` it was -4.1%.

On to `CCOC(=O)c1c(S(=O)(=O)N2CCCC(C(=O)NCc3cccc(C)c3)C2)c(C)n(C)c1C` (stereo not given), for which the “activity change, negative = growth inhibition” value was -6.53%.

Take `O=C(CSc1nc(Nc2ccccc2)nc(N2CCOCC2)n1)Nc1cc(Cl)ccc1O`: the Potency was 25.9 µM (active). Turning to `CC(=O)Nc1cccc([N+](=O)[O-])c1`, the “activity change, negative = growth inhibition” value was -1.73%.

For the compound `O=C(Nc1c[nH]c(=O)[nH]c1=O)OCc1ccccc1`, the “activity change, negative = growth inhibition” value was -14.3%. For `O=C1C(Cl)=C(Oc2ccccc2)C(=O)c2ccccc21`, the Potency is 0.326 µM (active). Regarding `CN(C)c1cc[n+](Cc2ccccc2)cc1`, the Potency is 0.58 µM (active).

With `NS(=O)(=O)c1ccc(NC(=O)C(=O)Nc2ccc3nc4n(c(=O)c3c2)CCCCC4)cc1`, the “activity change, negative = growth inhibition” value was 14.5%. Consider `NC(=O)C[n+]1cccc(C(N)=O)c1`, for which the “activity change, negative = growth inhibition” value was -1.13%. On to `Cc1cc(C)cc(-c2nnc(SCC(=O)NC3CC3)o2)c1`, for which the “activity change, negative = growth inhibition” value was -10.3%.

Take `CCn1c(/C=N/NC(=O)c2ccc(OC)cc2)nc2ccccc21`: the Potency is 13 µM (active). In the case of `CCOC(=O)C1CCN(C(=O)C2CCCN(S(=O)(=O)c3ccc(OC)c(Cl)c3)C2)CC1` (stereo not given), the Potency is 16.4 µM (active).

In the case of `CCCNC(=O)c1cc(C2CCCN(C(=O)c3ccc4c(c3)CCO4)C2)on1` (stereo not given), the “activity change, negative = growth inhibition” value is 5.21%. Still for that read-out and setting: in the case of `Nn1c(SCC(=O)Nc2nccs2)nnc1-c1ccco1` it was 7.48%; in that of `CN1C(=O)C2(OCCCO2)c2cc(Cl)ccc21`, 9.13%; in that of `C=O`, 10.9%. The same measure, in the same setting: the figure for `Cc1ccc(N/C=C/C(=O)c2ccccc2)cc1C` is 0.497%. With `CC(C)(C)NC(=O)COC(=O)c1cc(Cl)ccc1[N+](=O)[O-]`, the “activity change, negative = growth inhibition” value was 3.17%.

With `C[n+]1cccc(C(=O)O)c1`, the “activity change, negative = growth inhibition” value is -7.01%. On to `OCC[C@H]1C[C@H](O)[C@@H](O)[C@]2(Cc3ccccc3CO2)O1`, for which the “activity change, negative = growth inhibition” value is -17%.

For `Cc1ccc(F)cc1NC(=O)c1cccc(N(C)C)c1`, the “activity change, negative = growth inhibition” value is 4.84%. Turning to `CN(c1ccccc1)S(=O)(=O)c1ccc(C(=O)NCCc2ccccc2)cc1`, the “activity change, negative = growth inhibition” value is -22%. For `COCCn1c(CN2CCC(Cc3ccccc3)CC2)nc2c1c(=O)n(C)c(=O)n2C`, the Potency is 8.2 µM (active).

For `O=C(NCC(=O)N1CCN(c2ccccc2F)CC1)c1cccs1`, the “activity change, negative = growth inhibition” value was 4.7%. For `Cc1cc(C(=O)NNC(=S)NC(C)c2ccccc2)cs1` (stereo not given), the Potency was 23.1 µM (active). For `Cc1cc(C)nc(Nc2n[nH]c(-c3ccccc3N)n2)n1`, the “activity change, negative = growth inhibition” value is -6.41%. On the same count and under the same terms, in the case of `Cc1ccc(CSc2nnc(-c3cnccn3)n2C)cc1` it was 3.5%.

Turning to `Cc1ccccc1C(=O)Nc1ccc(N2CCCCCC2)cc1`, the Potency was 14.6 µM (active). As to `Cc1ccc(Cl)cc1NC(=O)COC(=O)C1CCCCC1`, the Potency result was “inactive”. As for `CC[C@@]1(C(=O)OC)N[C@H](CN(C)C(C)=O)[C@@H]2C(=O)N(C)C(=O)[C@@H]21`, the “activity change, negative = growth inhibition” value is -0.511%. Still for that read-out and setting: in the case of `COc1ccccc1C(=O)Nn1cnnc1` it was 21.2%. `CC(=O)N1CC[n+]2c(-c3ccc([N+](=O)[O-])cc3)csc21`: the Potency is 18.4 µM (active).

For `Cc1cc(C)nc(SC(C)C(=O)N/N=C/c2cccs2)n1` (stereo not given), the “activity change, negative = growth inhibition” value is -29.3%. Turning to `O=C(Oc1ccc(C(=S)N2CCOCC2)cc1)c1ccc(F)cc1`, the “activity change, negative = growth inhibition” value was -2.14%. Same read-out and setting: the figure for `Cc1cc(C)n(S(=O)(=O)c2cccc([N+](=O)[O-])c2)n1` is -8.29%. The same measure, in the same setting: in the case of `Cn1c(=O)c2c(nc(N3CCOCC3)n2CCNC2=NCCC2)n(C)c1=O` it was -6.91%. With `Cc1cccc(-n2nc3c(c2NC(=O)c2ccc(Br)o2)CSC3)c1C`, the “activity change, negative = growth inhibition” value is -18.8%. As to `CCN(c1ccccc1)S(=O)(=O)c1cc2c(cc1C)n(C)c(=O)c(=O)n2C`, the Potency result was “inactive”.
